PubChem BioAssay (NCI)
Compounds without any hit were thinned out: in the full panel of roughly 79,000, 15% have a hit. Active and inactive are the calls of the source. No stated cut-off is given here; in the data, active means growth inhibition above about 70%; inactive means the rest.

Columns and labels:
[1] = NCI Yeast Anticancer Drug Screen. Data for the rad52 strain (AID 147);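 further: 0% = growth of vehicle-treated control cultures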; conditions: S. cerevisiae rad52 mutant growth inhibition, hits give high values
Procedure, shortened: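 Here a repair-compromised yeast strain receives each compound; its growth is then quantified and normalised to vehicle-only controls.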

[2] = NCI Yeast Anticancer Drug Screen. Data for the wt1 strain (AID 149);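 further: 0% = growth of vehicle-treated wt1 cultures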; conditions: S. cerevisiae wt1 strain (SPY 50644) growth inhibition, hits give high values
Procedure, shortened: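 Readout: yeast growth inhibition, normalised to vehicle controls, in the wt1 strain exposed to test compounds.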

[3] = NCI Yeast Anticancer Drug Screen. Data for the rad50EPP+ strain (AID 151);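 further: 0% = growth of vehicle-treated control cultures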; conditions: S. cerevisiae rad50 mutant strain, hits give high values
Procedure, shortened: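 Read-out is yeast growth inhibition relative to vehicle; cells used were the rad50EPP+ strain.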

[4] = NCI Yeast Anticancer Drug Screen. Data for the mgt1 strain (AID 153); conditions: S. cerevisiae mgt1 mutant growth inhibition, hits give high values
Procedure, shortened: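 Measured: inhibition of mgt1 yeast growth by compound, normalized to vehicle-treated cultures.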

[5] = NCI Yeast Anticancer Drug Screen. Data for the rad50 strain (AID 155);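 further: 0% = growth of vehicle-only cultures of the same strain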; conditions: S. cerevisiae rad50 strain growth inhibition, hits give high values
Procedure, shortened: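 Compounds were tested on a yeast strain with an engineered DNA damage repair alteration; the reported value is growth inhibition normalised to vehicle treatment.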

[6] = NCI Yeast Anticancer Drug Screen. Data for the mec2-1 strain (AID 157); conditions: S. cerevisiae mec2-1 strain, hits give high values
Procedure, shortened: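 Using mec2-1 yeast: add compound, measure growth, express inhibition versus vehicle-treated cultures.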

[7] = NCI Yeast Anticancer Drug Screen. Data for the rad14 strain (AID 159);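 further: 0% = growth of vehicle-treated control cultures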; conditions: S. cerevisiae rad14 strain growth inhibition, hits give high values
Procedure, shortened: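 Compound-treated yeast with a defined DNA-repair lesion; growth inhibition normalised to vehicle-treated cultures.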

[8] = NCI Yeast Anticancer Drug Screen. Data for the sgs1 mgt1 strain (AID 161);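 further: 0% = growth of cultures given vehicle only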; conditions: S. cerevisiae sgs1 mgt1 strain, hits give high values
Procedure, shortened: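 Yeast cells carrying a defined DNA-repair defect were exposed to test compounds. Growth inhibition was measured relative to vehicle-treated controls.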

[9] = NCI Yeast Anticancer Drug Screen. Data for the CLN2oe strain (AID 163);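 further: 0% = growth of vehicle-only control cultures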; conditions: S. cerevisiae CLN2oe strain, hits give high values
Procedure, shortened: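 Whole-cell yeast growth assay. A strain engineered for altered cell-cycle control received compound, and inhibition relative to vehicle-treated cultures was recorded.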

[10] = NCI Yeast Anticancer Drug Screen. Data for the cln2 rad14 strain (AID 165);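 further: 0% = growth equal to vehicle treated cultures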; conditions: S. cerevisiae cln2 rad14 strain, hits give high values
Procedure, shortened: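 Yeast strain cln2 rad14, bearing defects in cell cycle control and DNA repair, serves as the test system; values reflect growth inhibition compared with vehicle.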

[11] = NCI Yeast Anticancer Drug Screen. Data for the bub3 strain (AID 167); conditions: S. cerevisiae bub3 mutant strain, hits give high values
Procedure, shortened: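 Growth of a checkpoint-deficient yeast mutant is measured after compound exposure. Values represent inhibition relative to vehicle.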

[12] = NCI Yeast Anticancer Drug Screen. Data for the wt2 strain (AID 169);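 further: 0% = growth of vehicle-treated yeast cultures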; conditions: S. cerevisiae wt2 strain growth inhibition, hits give high values
Procedure, shortened: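 Treated yeast vs. vehicle-treated yeast: growth inhibition determined.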

[13] = NCI Yeast Anticancer Drug Screen. Data for the mlh1 strain (AID 171);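 further: 0% = growth of vehicle-treated control cultures of the same strain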; conditions: S. cerevisiae mlh1 strain growth inhibition, hits give high values
Procedure, shortened: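 A yeast strain with a defined genetic lesion serves as the test organism. Cultures receive compound or vehicle, and growth is measured.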

[14] = NCI Yeast Anticancer Drug Screen. Data for the sgs1 strain (AID 173);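 further: 0% = growth of vehicle-only control cultures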; conditions: S. cerevisiae sgs1 mutant, hits give high values
Procedure, shortened: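 A genetically defined yeast mutant is incubated with the test compound, and its growth is compared to that of the same strain given vehicle.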

[15] = NCI Yeast Anticancer Drug Screen. Data for the mlh1 rad18 strain (AID 175); conditions: S. cerevisiae mlh1 rad18 strain growth inhibition, hits give high values
Procedure, shortened: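 Steps: expose repair-defective yeast to compound; measure growth; express inhibition against vehicle-treated controls.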

[16] = NCI Yeast Anticancer Drug Screen. Data for the rad18 strain (AID 177); conditions: S. cerevisiae rad18 mutant growth inhibition, hits give high values
Procedure, shortened: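 Measured value is growth inhibition of a yeast strain bearing a DNA repair alteration, referenced to vehicle-treated cells.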

[17] = at 5.0 µM (retest, dose inferred, filed as 0.5)
[18] = at 50.0 µM (retest, dose inferred, filed as 5.0)

Measured: growth inhibition

CCCCN(CCCC)c1ccc(N=Nc2ccc(S(=O)(=O)O)cc2)cc1
active: [1]; at 33.0 µM 89% | [1]; at 100.0 µM 90% | [2]; at 33.0 µM 97% | [2]; at 100.0 µM 97% | [3]; at 33.0 µM 84% | [3]; at 100.0 µM 87% | [4]; at 11.0 µM 92% | [4]; at 33.0 µM 97% | [4]; at 100.0 µM 97% | [5]; at 33.0 µM 92% | [5]; [18] 99% | [5]; at 50.0 µM 87.7% | [5]; at 100.0 µM 93% | [6]; at 11.0 µM 77% | [6]; at 33.0 µM 97% | [6]; [18] 98% | [6]; at 50.0 µM 90.7% | [6]; at 100.0 µM 97% | [7]; at 33.0 µM 97% | [7]; at 100.0 µM 97% | [8]; [18] 98% | [8]; at 50.0 µM 91.7% | [9]; at 33.0 µM 97% | [9]; at 100.0 µM 96% | [10]; [18] 98% | [10]; at 50.0 µM 88.7% | [11]; at 11.0 µM 71% | [11]; at 33.0 µM 94% | [11]; [18] 96% | [11]; at 50.0 µM 89.8% | [11]; at 100.0 µM 95% | [12]; at 11.0 µM 89% | [12]; at 33.0 µM 97% | [12]; at 100.0 µM 97% | [13]; at 11.0 µM 82% | [13]; at 33.0 µM 94% | [13]; at 100.0 µM 94% | [14]; at 11.0 µM 90% | [14]; at 33.0 µM 94% | [14]; at 100.0 µM 94% | [15]; [18] 99% | [15]; at 50.0 µM 88.2% | [16]; at 33.0 µM 90% | [16]; at 100.0 µM 92%
inactive: [1]; at 1.2 µM 21% | [1]; at 3.7 µM 48% | [1]; at 11.0 µM 40% | [2]; at 1.2 µM -9% | [2]; at 3.7 µM 2% | [2]; at 11.0 µM 33% | [3]; at 1.2 µM 10% | [3]; at 3.7 µM 8% | [3]; at 11.0 µM 48% | [4]; at 1.2 µM 19% | [4]; at 3.7 µM 39% | [5]; at 1.2 µM 16% | [5]; at 3.7 µM 14% | [5]; [17] 63% | [5]; at 11.0 µM 38% | [6]; at 1.2 µM 32% | [6]; at 3.7 µM 43% | [6]; [17] 52% | [7]; at 1.2 µM -5% | [7]; at 3.7 µM 8% | [7]; at 11.0 µM 38% | [8]; [17] -48% | [9]; at 1.2 µM 12% | [9]; at 3.7 µM -15% | [9]; at 11.0 µM -8% | [10]; [17] 20% | [11]; at 1.2 µM 34% | [11]; at 3.7 µM 55% | [11]; [17] -2% | [12]; at 1.2 µM -7% | [12]; at 3.7 µM 39% | [13]; at 1.2 µM 1% | [13]; at 3.7 µM 18% | [14]; at 1.2 µM 30% | [14]; at 3.7 µM 53% | [15]; [17] 51% | [16]; at 1.2 µM -18% | [16]; at 3.7 µM 0% | [16]; at 11.0 µM 8%

CN(C)CCNC(=Cc1ccc2ccccc2[n+]1C)NCCN(C)C
inactive: [1]; at 1.2 µM 0% | [1]; at 3.7 µM 0% | [1]; at 11.0 µM 0% | [1]; at 33.0 µM -1% | [1]; at 100.0 µM -2% | [2]; at 1.2 µM 0% | [2]; at 3.7 µM -2% | [2]; at 11.0 µM -2% | [2]; at 33.0 µM -1% | [2]; at 100.0 µM 0% | [3]; at 1.2 µM -2% | [3]; at 3.7 µM 0% | [3]; at 11.0 µM 1% | [3]; at 33.0 µM 3% | [3]; at 100.0 µM 2% | [4]; at 1.2 µM 0% | [4]; at 3.7 µM 0% | [4]; at 11.0 µM -3% | [4]; at 33.0 µM -1% | [4]; at 100.0 µM -1% | [5]; at 1.2 µM 1% | [5]; at 3.7 µM 1% | [5]; [17] -1% | [5]; at 11.0 µM 1% | [5]; at 33.0 µM 2% | [5]; [18] 2% | [5]; at 50.0 µM 24.2% | [5]; at 100.0 µM 1% | [6]; at 1.2 µM -5% | [6]; at 3.7 µM 0% | [6]; [17] 0% | [6]; at 11.0 µM 3% | [6]; at 33.0 µM 1% | [6]; [18] 2% | [6]; at 50.0 µM 19.6% | [6]; at 100.0 µM 1% | [7]; at 1.2 µM -2% | [7]; at 3.7 µM -1% | [7]; at 11.0 µM -2% | [7]; at 33.0 µM -3% | [7]; at 100.0 µM -2% | [8]; [17] -12% | [8]; [18] -13% | [8]; at 50.0 µM 19.4% | [9]; at 1.2 µM -3% | [9]; at 3.7 µM 0% | [9]; at 11.0 µM 0% | [9]; at 33.0 µM 4% | [9]; at 100.0 µM -1% | [10]; [17] 1% | [10]; [18] 8% | [10]; at 50.0 µM -2.95% | [11]; at 1.2 µM 2% | [11]; at 3.7 µM -3% | [11]; [17] -3% | [11]; at 11.0 µM 0% | [11]; at 33.0 µM -9% | [11]; [18] -2% | [11]; at 50.0 µM -4.65% | [11]; at 100.0 µM -5% | [12]; at 1.2 µM -2% | [12]; at 3.7 µM -3% | [12]; at 11.0 µM -2% | [12]; at 33.0 µM -2% | [12]; at 100.0 µM 0% | [13]; at 1.2 µM 0% | [13]; at 3.7 µM -2% | [13]; at 11.0 µM 1% | [13]; at 33.0 µM 0% | [13]; at 100.0 µM 0% | [15]; [17] -4% | [15]; [18] 47% | [15]; at 50.0 µM 34% | [16]; at 1.2 µM -2% | [16]; at 3.7 µM -4% | [16]; at 11.0 µM 0% | [16]; at 33.0 µM -2% | [16]; at 100.0 µM -1%
